Experimental data from PubChem BioAssay AID1159580 (chemical genetic matrix, 2015).
Hit rate of the full screen: of about 5,500 compounds, about 2,000 (36%) were called active. Roughly 18% stayed inconclusive and do not appear here. The list shows a part of the results. A number with no mark means an inactive call. Cut-off read from the data, not from the text of the source: active = normalized growth mostly below about 0.91 (no sharp cut-off); inconclusive = no clear call, values can overlap the other calls; inactive = mostly above about 0.92.

Assay: chemical genetic growth profiling, strain panel (AID 1159580);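 note: tested at 20 µM; growth read once vehicle control cultures reached saturation at 30 °C; 1 = growth at the plate median or of vehicle wells; lower values mean less growth of the strain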
Conditions: growth OD
[1] = S. cerevisiae deletion strains, locus YAL013W, strain DEP1, active compounds read low
[2] = S. cerevisiae deletion strains, locus YBR229C, strain ROT2, active compounds read low
[3] = S. cerevisiae deletion strains, locus YDL101C, strain DUN1, active compounds read low
[4] = S. cerevisiae deletion strains, locus YDR150W, strain NUM1, active compounds read low
[5] = S. cerevisiae deletion strains, locus YEL061C, strain CIN8, active compounds read low
[6] = S. cerevisiae deletion strains, locus YGR078C, strain PAC10, active compounds read low
[7] = S. cerevisiae deletion strains, locus YHR030C, strain SLT2, active compounds read low
[8] = S. cerevisiae deletion strains, locus YHR087W, strain rtc3, active compounds read low
[9] = S. cerevisiae deletion strains, locus YJL187C, strain SWE1, active compounds read low
[10] = S. cerevisiae deletion strains, locus YJR043C, strain POL32, active compounds read low
[11] = S. cerevisiae deletion strains, locus YJR075W, strain HOC1, active compounds read low
[12] = S. cerevisiae deletion strains, locus YKL190W, strain CNB1, active compounds read low
[13] = S. cerevisiae deletion strains, locus YLR039C, strain RIC1, active compounds read low
[14] = S. cerevisiae deletion strains, locus YLR058C, strain SHM2 (second series), active compounds read low
[15] = S. cerevisiae deletion strains, locus YLR085C, strain ARP6, active compounds read low
[16] = S. cerevisiae deletion strains, locus YLR262C, strain YPT6, active compounds read low
[17] = S. cerevisiae deletion strains, locus YML094W, strain GIM5, active compounds read low
[18] = S. cerevisiae deletion strains, locus YMR219W, strain ESC1, active compounds read low
[19] = S. cerevisiae deletion strains, locus YMR263W, strain SAP30, active compounds read low
[20] = S. cerevisiae deletion strains, locus YMR307W, strain GAS1, active compounds read low
[21] = S. cerevisiae deletion strains, locus YNL153C, strain GIM3, active compounds read low
[22] = S. cerevisiae deletion strains, locus YNL298W, strain CLA4 (second series), active compounds read low
[23] = S. cerevisiae deletion strains, locus YNL322C, strain KRE1, active compounds read low
[24] = S. cerevisiae deletion strains, locus YNR030W, strain Alg12, active compounds read low
[25] = S. cerevisiae deletion strains, locus YOL006C, strain TOP1, active compounds read low
[26] = S. cerevisiae deletion strains, locus YPL055C, strain LGE1, active compounds read low
[27] = S. cerevisiae deletion strains, locus YPL241C, strain CIN2, active compounds read low
[28] = S. cerevisiae deletion strains, locus YPR135W, strain CTF4, active compounds read low

## CN1C/C(=C\c2ccccc2Cl)C(=O)/C(=C/c2ccccc2Cl)C1
[1]
  normalized growth: 0.953
[2]
  normalized growth: 0.911 (active)
[3]
  normalized growth: 0.825 (active)
[4]
  normalized growth: 0.942
[5]
  normalized growth: 0.699 (active)
[6]
  normalized growth: 0.873 (active)
[7]
  normalized growth: 0.27 (active)
[8]
  normalized growth: 0.888 (active)
[9]
  normalized growth: 0.942
[10]
  normalized growth: 0.971
[11]
  normalized growth: 0.831 (active)
[12]
  normalized growth: 0.789 (active)
[13]
  normalized growth: 0.447 (active)
[14]
  normalized growth: 0.958
[15]
  normalized growth: 0.462 (active)
[16]
  normalized growth: 0.655 (active)
[17]
  normalized growth: 0.691 (active)
[18]
  normalized growth: 0.909 (active)
[19]
  normalized growth: 0.937
[20]
  normalized growth: 0.419 (active)
[21]
  normalized growth: 0.958
[22]
  normalized growth: 0.523 (active)
[23]
  normalized growth: 0.957
[24]
  normalized growth: 0.756 (active)
[25]
  normalized growth: 0.562 (active)
[26]
  normalized growth: 0.92
[27]
  normalized growth: 0.676 (active)
[28]
  normalized growth: 0.422 (active)

## CN(C)/C=C1\C(=O)c2ccccc2N(C)S1(=O)=O
[1]
  normalized growth: 1
[2]
  normalized growth: 0.994
S. cerevisiae deletion strains, locus YCL061C, strain MRC1, active compounds read low
  normalized growth: 0.999
[3]
  normalized growth: 0.999
S. cerevisiae deletion strains, locus YDL134C, strain PPH21, active compounds read low
  normalized growth: 0.987
[4]
  normalized growth: 1.02
[5]
  normalized growth: 1.01
[6]
  normalized growth: 0.982
[7]
  normalized growth: 0.907
[8]
  normalized growth: 0.954
[10]
  normalized growth: 0.989
[11]
  normalized growth: 0.949
[12]
  normalized growth: 1.01
[13]
  normalized growth: 0.84
[14]
  normalized growth: 0.983
[15]
  normalized growth: 1.06
[16]
  normalized growth: 0.906
[17]
  normalized growth: 1.02
[18]
  normalized growth: 1
[19]
  normalized growth: 1
[20]
  normalized growth: 0.859
[21]
  normalized growth: 0.997
[22]
  normalized growth: 0.97
[23]
  normalized growth: 0.999
[24]
  normalized growth: 0.98
[25]
  normalized growth: 0.946
[26]
  normalized growth: 1.13
[27]
  normalized growth: 1.01
[28]
  normalized growth: 0.761
S. cerevisiae strains, strain wild type, active compounds read low
  normalized growth: 0.991

## O=C(C=C(O)c1ccc(Br)cc1)C(=O)Nc1ccccc1
S. cerevisiae deletion strains, locus YAR019C, strain CDC15, active compounds read low
  normalized growth: 0.489 (active)
S. cerevisiae deletion strains, locus YBL105C, strain PKC1, active compounds read low
  normalized growth: 0.637 (active)
S. cerevisiae deletion strains, locus YBR135W, strain CKS1, active compounds read low
  normalized growth: 0.686 (active)
S. cerevisiae deletion strains, locus YBR136W, strain MEC1, active compounds read low
  normalized growth: 0.851 (active)
S. cerevisiae deletion strains, locus YBR160W, strain CDC28, active compounds read low
  normalized growth: 0.893 (active)
S. cerevisiae deletion strains, locus YDL017W, strain CDC7, active compounds read low
  normalized growth: 0.683 (active)
S. cerevisiae deletion strains, locus YDL028C, strain MPS1, active compounds read low
  normalized growth: 0.834 (active)
[3]
  normalized growth: 0.379 (active)
S. cerevisiae deletion strains, locus YDL108W, strain KIN28, active compounds read low
  normalized growth: 0.874 (active)
S. cerevisiae deletion strains, locus YDL132W, strain cdc53, active compounds read low
  normalized growth: 0.76 (active)
S. cerevisiae deletion strains, locus YDL214C, strain PRR2, active compounds read low
  normalized growth: 0.145 (active)
S. cerevisiae deletion strains, locus YDR052C, strain DBF4, active compounds read low
  normalized growth: 0.849 (active)
S. cerevisiae deletion strains, locus YDR054C, strain cdc34, active compounds read low
  normalized growth: 0.581 (active)
S. cerevisiae deletion strains, locus YDR226W, strain ADK1, active compounds read low
  normalized growth: 0.869 (active)
S. cerevisiae deletion strains, locus YDR477W, strain SNF1, active compounds read low
  normalized growth: 0.105 (active)
S. cerevisiae deletion strains, locus YER123W, strain YCK3, active compounds read low
  normalized growth: 0.124 (active)
S. cerevisiae deletion strains, locus YER133W, strain GLC7, active compounds read low
  normalized growth: 0.229 (active)
S. cerevisiae deletion strains, locus YFL009W, strain cdc4, active compounds read low
  normalized growth: 0.7 (active)
S. cerevisiae deletion strains, locus YFL029C, strain CAK1, active compounds read low
  normalized growth: 0.439 (active)
S. cerevisiae deletion strains, locus YFR003C, strain YPI1, active compounds read low
  normalized growth: 0.718 (active)
S. cerevisiae deletion strains, locus YFR019W, strain FAB1, active compounds read low
  normalized growth: 0.128 (active)
S. cerevisiae deletion strains, locus YFR028C, strain CDC14, active compounds read low
  normalized growth: 0.448 (active)
S. cerevisiae deletion strains, locus YGR040W, strain KSS1, active compounds read low
  normalized growth: 0.109 (active)
S. cerevisiae deletion strains, locus YGR052W, strain FMP48, active compounds read low
  normalized growth: 0.132 (active)
S. cerevisiae deletion strains, locus YGR092W, strain DBF2, active compounds read low
  normalized growth: 0.104 (active)
[7]
  normalized growth: 0.148 (active)
S. cerevisiae deletion strains, locus YHR079C, strain IRE1, active compounds read low
  normalized growth: 0.159 (active)
S. cerevisiae deletion strains, locus YHR082C, strain KSP1, active compounds read low
  normalized growth: 0.136 (active)
S. cerevisiae deletion strains, locus YHR205W, strain SCH9, active compounds read low
  normalized growth: 0.0311 (active)
S. cerevisiae deletion strains, locus YIL147C, strain SLN1, active compounds read low
  normalized growth: 0.848 (active)
S. cerevisiae deletion strains, locus YJL095W, strain BCK1, active compounds read low
  normalized growth: 0.136 (active)
S. cerevisiae deletion strains, locus YJL128C, strain PBS2, active compounds read low
  normalized growth: 0.483 (active)
S. cerevisiae deletion strains, locus YJL157C, strain FAR1, active compounds read low
  normalized growth: 0.113 (active)
S. cerevisiae deletion strains, locus YJR016C, strain ILV3, active compounds read low
  normalized growth: 0.156 (active)
S. cerevisiae deletion strains, locus YJR066W, strain TOR1 (second series), active compounds read low
  normalized growth: 0.115 (active)
S. cerevisiae deletion strains, locus YJR066W, strain TOR1, active compounds read low
  normalized growth: 0.122 (active)
S. cerevisiae deletion strains, locus YKL048C, strain ELM1, active compounds read low
  normalized growth: 0.136 (active)
S. cerevisiae deletion strains, locus YKL067W, strain YNK1, active compounds read low
  normalized growth: 0.127 (active)
S. cerevisiae deletion strains, locus YKL101W, strain HSL1, active compounds read low
  normalized growth: 0.103 (active)
S. cerevisiae deletion strains, locus YKL193C, strain SDS22, active compounds read low
  normalized growth: 0.761 (active)
S. cerevisiae deletion strains, locus YKL203C, strain TOR2, active compounds read low
  normalized growth: 0.142 (active)
S. cerevisiae deletion strains, locus YLR113W, strain HOG1, active compounds read low
  normalized growth: 0.145 (active)
S. cerevisiae deletion strains, locus YLR133W, strain CKI1, active compounds read low
  normalized growth: 0.127 (active)
S. cerevisiae deletion strains, locus YLR403W, strain SFP1, active compounds read low
  normalized growth: 0.00467 (active)
S. cerevisiae deletion strains, locus YML070W, strain DAK1, active compounds read low
  normalized growth: 0.129 (active)
S. cerevisiae deletion strains, locus YMR001C, strain CDC5, active compounds read low
  normalized growth: 0.449 (active)
S. cerevisiae deletion strains, locus YMR205C, strain PFK2 (second series), active compounds read low
  normalized growth: 0.118 (active)
S. cerevisiae deletion strains, locus YMR277W, strain FCP1, active compounds read low
  normalized growth: 0.728 (active)
S. cerevisiae deletion strains, locus YNL006W, strain LST8, active compounds read low
  normalized growth: 0.158 (active)
S. cerevisiae deletion strains, locus YNL020C, strain ARK1, active compounds read low
  normalized growth: 0.109 (active)
S. cerevisiae deletion strains, locus YNL161W, strain CBK1, active compounds read low
  normalized growth: 0.77 (active)
S. cerevisiae deletion strains, locus YNL183C, strain NPR1, active compounds read low
  normalized growth: 0.131 (active)
S. cerevisiae deletion strains, locus YNL207W, strain RIO2, active compounds read low
  normalized growth: 0.824 (active)
S. cerevisiae deletion strains, locus YNL222W, strain SSU72, active compounds read low
  normalized growth: 0.786 (active)
S. cerevisiae deletion strains, locus YNL307C, strain MCK1 (second series), active compounds read low
  normalized growth: 0.114 (active)
S. cerevisiae deletion strains, locus YOL078W, strain AVO1, active compounds read low
  normalized growth: 0.76 (active)
S. cerevisiae deletion strains, locus YOL136C, strain PFK27, active compounds read low
  normalized growth: 0.109 (active)
S. cerevisiae deletion strains, locus YOR061W, strain CKA2, active compounds read low
  normalized growth: 0.0904 (active)
S. cerevisiae deletion strains, locus YOR119C, strain RIO1, active compounds read low
  normalized growth: 0.134 (active)
S. cerevisiae deletion strains, locus YOR231W, strain MKK1, active compounds read low
  normalized growth: 0.14 (active)
S. cerevisiae deletion strains, locus YOR329C, strain SCD5, active compounds read low
  normalized growth: 0.79 (active)
S. cerevisiae deletion strains, locus YPL031C, strain PHO85, active compounds read low
  normalized growth: 0.105 (active)
S. cerevisiae deletion strains, locus YPL153C, strain RAD53, active compounds read low
  normalized growth: 0.103 (active)
S. cerevisiae deletion strains, locus YPL204W, strain HRR25, active compounds read low
  normalized growth: 0.114 (active)
S. cerevisiae deletion strains, locus YPL209C, strain IPL1, active compounds read low
  normalized growth: 0.646 (active)
S. cerevisiae deletion strains, locus YPL256C, strain CLN2, active compounds read low
  normalized growth: 0.17 (active)
S. cerevisiae deletion strains, locus YPR025C, strain CCL1, active compounds read low
  normalized growth: 0.871 (active)
S. cerevisiae deletion strains, locus YPR106W, strain ISR1, active compounds read low
  normalized growth: 0.513 (active)
S. cerevisiae deletion strains, locus YPR111W, strain DBF20, active compounds read low
  normalized growth: 0.724 (active)
S. cerevisiae deletion strains, strain NNK1, active compounds read low
  normalized growth: 0.106 (active)
S. cerevisiae deletion strains, strain TSCII, active compounds read low
  normalized growth: 0.39 (active)

## O=C(Nc1ccccc1C(=O)Nc1ccc(Br)cc1)c1ccccc1
[1]
  normalized growth: 1.01
[2]
  normalized growth: 1.02
[3]
  normalized growth: 1.05
[4]
  normalized growth: 1
[5]
  normalized growth: 0.998
[6]
  normalized growth: 1.02
S. cerevisiae deletion strains, locus YGR229C, strain SMI1, active compounds read low
  normalized growth: 1.03
[7]
  normalized growth: 1.03
[8]
  normalized growth: 1.03
[9]
  normalized growth: 1.01
[10]
  normalized growth: 1.03
[11]
  normalized growth: 0.997
[12]
  normalized growth: 1.03
[13]
  normalized growth: 1.02
[14]
  normalized growth: 1.02
[15]
  normalized growth: 1
[16]
  normalized growth: 1.03
[17]
  normalized growth: 1.01
[18]
  normalized growth: 1.01
[19]
  normalized growth: 1.03
[21]
  normalized growth: 1.03
[22]
  normalized growth: 1.06
[23]
  normalized growth: 1.02
[24]
  normalized growth: 1.02
[26]
  normalized growth: 1.08
[27]
  normalized growth: 1.01
[28]
  normalized growth: 1.17
